Assay outcomes deposited in PubChem by Center for Chemical Genomics, University of Michigan.
Dicer processing – inhibitors of Dicer pre-microRNA processing, primary screen, biochemical, cat-ELCCA, chemiluminescence. Endoribonuclease Dicer (Homo sapiens), Q9UPY3. AID 1347074, 2019. cat-ELCCA pre-miR-21 Dicer processing; hits give high values. z-score at 25 µM. 6% of 47,000 active; in the data active = z-score above about 3, passing the limit was not always enough;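 note: higher signal means more uncleaved substrate so more Dicer inhibition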
Target sequence (Q9UPY3 whole entry, looked up): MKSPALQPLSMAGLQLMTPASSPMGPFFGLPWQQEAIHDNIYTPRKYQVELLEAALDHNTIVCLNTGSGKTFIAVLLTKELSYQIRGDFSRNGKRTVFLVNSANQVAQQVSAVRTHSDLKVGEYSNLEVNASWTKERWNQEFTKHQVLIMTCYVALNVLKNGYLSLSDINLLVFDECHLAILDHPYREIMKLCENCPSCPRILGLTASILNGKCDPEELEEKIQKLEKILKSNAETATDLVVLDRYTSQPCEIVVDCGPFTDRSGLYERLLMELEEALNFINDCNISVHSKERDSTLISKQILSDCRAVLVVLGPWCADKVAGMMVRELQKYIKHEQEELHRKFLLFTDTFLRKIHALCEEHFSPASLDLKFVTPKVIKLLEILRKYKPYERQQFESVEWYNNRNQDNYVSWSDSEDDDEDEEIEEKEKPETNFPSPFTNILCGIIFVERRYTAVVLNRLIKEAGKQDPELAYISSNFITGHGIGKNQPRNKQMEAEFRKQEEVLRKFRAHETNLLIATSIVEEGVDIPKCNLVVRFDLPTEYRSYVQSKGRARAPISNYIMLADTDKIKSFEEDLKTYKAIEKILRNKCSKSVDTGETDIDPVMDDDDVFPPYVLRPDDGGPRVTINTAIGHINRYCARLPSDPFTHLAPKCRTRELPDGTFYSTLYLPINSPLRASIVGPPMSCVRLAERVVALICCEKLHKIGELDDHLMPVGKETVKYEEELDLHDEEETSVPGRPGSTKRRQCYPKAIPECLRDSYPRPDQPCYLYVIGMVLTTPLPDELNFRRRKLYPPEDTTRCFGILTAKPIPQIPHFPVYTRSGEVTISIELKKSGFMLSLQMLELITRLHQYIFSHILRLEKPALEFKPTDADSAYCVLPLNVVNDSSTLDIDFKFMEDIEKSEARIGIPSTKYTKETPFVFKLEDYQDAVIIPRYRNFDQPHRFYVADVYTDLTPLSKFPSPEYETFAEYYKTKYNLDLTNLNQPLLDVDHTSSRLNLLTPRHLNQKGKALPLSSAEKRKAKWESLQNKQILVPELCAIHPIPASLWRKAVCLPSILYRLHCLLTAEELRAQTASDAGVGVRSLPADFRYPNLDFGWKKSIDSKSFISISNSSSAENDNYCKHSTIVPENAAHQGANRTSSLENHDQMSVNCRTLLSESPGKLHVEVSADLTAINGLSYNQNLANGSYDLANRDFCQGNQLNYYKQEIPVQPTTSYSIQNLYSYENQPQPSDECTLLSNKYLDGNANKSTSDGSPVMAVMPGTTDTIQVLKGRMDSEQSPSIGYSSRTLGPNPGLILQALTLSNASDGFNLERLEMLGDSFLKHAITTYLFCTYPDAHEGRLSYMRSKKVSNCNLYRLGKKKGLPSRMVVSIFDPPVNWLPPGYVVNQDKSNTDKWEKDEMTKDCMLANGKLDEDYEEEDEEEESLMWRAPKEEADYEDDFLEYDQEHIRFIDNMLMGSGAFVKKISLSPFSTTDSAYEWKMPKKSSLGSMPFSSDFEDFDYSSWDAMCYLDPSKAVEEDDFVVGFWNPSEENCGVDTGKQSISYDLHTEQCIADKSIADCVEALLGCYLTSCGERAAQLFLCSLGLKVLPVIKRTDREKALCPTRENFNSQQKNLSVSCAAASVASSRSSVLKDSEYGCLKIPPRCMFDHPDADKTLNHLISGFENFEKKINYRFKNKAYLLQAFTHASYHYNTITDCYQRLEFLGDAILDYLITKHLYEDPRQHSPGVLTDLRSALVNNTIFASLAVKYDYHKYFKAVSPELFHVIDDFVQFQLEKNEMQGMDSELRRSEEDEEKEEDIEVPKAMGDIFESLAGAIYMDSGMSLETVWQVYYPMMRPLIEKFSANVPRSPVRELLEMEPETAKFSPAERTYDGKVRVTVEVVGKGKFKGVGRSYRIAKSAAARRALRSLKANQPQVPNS
Each line names hits and unclear results; the compound was inactive in the other large screens. Many of the other results were omitted from the sample, so hits are more common in it than they were.

COC(=O)C1=NOC2C(=O)N(c3ccc(OC)cc3)C(=O)C12 (configuration not stated)	none
COc1cccc(-c2nn3c(-c4ccccc4Cl)nnc3s2)c1	none
COc1ccccc1C(=O)Oc1ccc2oc(=O)sc2c1	none
CCc1ccc(S(=O)(=O)Nc2ccc(-c3cn4cccc(C)c4n3)cc2)cc1	Dicer processing 7.2
O=C(Cn1cc(C(=O)c2cccs2)c2ccccc21)NC1CCCC1	none
O=S(=O)(Nc1ccc(F)c(Cl)c1)c1cc(Br)c(Br)s1	none
Cc1cc(N2C(=O)CC(C)CC2=O)no1	none
C=CCOC(=O)C1=C(C)NC2=C(C(=O)CC(C)(C)C2)C1c1ccc(OCCC)c(OC)c1 (configuration not stated)	none
N#CCC(=O)NNC(=S)Nc1cc(C(F)(F)F)cc(C(F)(F)F)c1	none
CCN(CC)CCn1c(-c2ccc(Br)cc2)cn2c3ccccc3nc12	none
Cc1nn(-c2ccccc2)c(NC(=O)C(Cl)Cl)c1Br	none
CCCNS(=O)(=O)c1ccc(OC)c(-c2nnc3c4ccccc4c(C)nn23)c1	none
CCn1c(NCc2c(O)ccc3ccccc23)nc2ccccc21	none
c1ccc(Nc2cc(-c3ccccc3)[nH]n2)cc1	none
O=C(Nc1ccc(F)cc1)c1sc2ccccc2c1Cl	none
O=C(Nc1ccc(Cl)cc1)Sc1ccccc1Cl	none
CCCCCCCc1c(COC)[nH]c(=S)[nH]c1=O	none
Cc1ccc(CN2C(=O)CSC2c2ccc(C(C)C)cc2)cc1 (configuration not stated)	none
COc1ccc(N=C2C(=O)Nc3ccc(Br)cc32)cc1	none
COc1ccc(O)c(C2=NN3C(C2)c2cccc(OC)c2OC3c2ccc(F)cc2)c1 (configuration not stated)	none
Cn1c2c(c(=O)[nH]c1=O)C(c1ccccc1)C1=C(N2)c2ccccc2C1=O (configuration not stated)	Dicer processing 3.03
Cn1c(NCC(O)CO)nc2c1c(=O)n(Cc1ccccc1Cl)c(=O)n2C (configuration not stated)	none
CC1=C(C(=O)OCC2CCCO2)C(c2cccc(Br)c2)C2=C(CC(C)(C)CC2=O)N1 (configuration not stated)	none
Cc1ccc(S(=O)(=O)Nc2ccc(O)c3cccnc23)cc1	Dicer processing 3.31
NNC(=O)c1cc(C(F)(F)F)cc(C(F)(F)F)c1	none
NNC(=O)CSCc1c(Cl)cccc1Cl	none
CCN(C(=S)Nc1cccc(C(F)(F)F)c1)c1ccccc1	none
CCOC(=O)c1c(C)n(CCOc2ccccc2)c2c1cc(O)c1ccccc12	none
CC(C)(C)OC(=O)N[C@@H](Cc1cccc(F)c1)C(=O)O	none
Cc1c(-c2nnnn2-c2ccccc2)cnc2ccccc12	none
Cc1cc(Cl)ccc1NNC(N)=S	none
Cc1ccccc1NC(=S)NNC(=O)c1ccccc1Cl	none
Cc1ccc(S(=O)(=O)Nc2ccc(C)cc2[N+](=O)[O-])cc1	none
Cc1ccc(-n2nnnc2-c2c[nH]c3cc(Cl)ccc23)cc1	none
Cc1cc(C)c2[nH]cc(C(=O)O)c(=O)c2c1	none
COC(=O)C1=C(C)NC2=C(C(=O)CC(c3ccc(OC)c(OC)c3)C2)C1c1ccc(SC)cc1 (configuration not stated)	none
COc1ccc(NC(=O)c2cnn3c2NC(c2cccs2)CC3C(F)(F)F)cc1OC (configuration not stated)	none
Clc1ccc(Nc2nc3ccccc3nc2-c2ccccc2)cc1	none
ONC(=Nc1cccc(C(F)(F)F)c1)c1ccccc1	none
Cc1c(S(=O)(=O)c2ccc(Cl)cc2)csc1S(=O)(=O)N1CCCC1	Dicer processing 3
CC(C)[C@H](NS(=O)(=O)c1ccc(F)cc1)C(=O)O	none
CC(=O)Nc1nc(-c2ccc3ccccc3c2)cs1	none
CN(CCOC(=O)c1ccc([N+](=O)[O-])cc1)c1ncc(C(F)(F)F)cc1Cl	none
Cc1ccc(S(=O)(=O)Nc2ccc3oc(=O)sc3c2)cc1	Dicer processing 5
COc1ccccc1N1CC(C)(C)C(=O)NC1=S	Dicer processing 6.2
O=S(=O)(c1ccc(-c2noc(-c3ccccc3)n2)cc1)N1CCOCC1	Dicer processing 3.3
CCN1CCCC1CN1CNC(=S)NC1 (configuration not stated)	none
C#CCOc1ccc(C2CC(=O)Nc3n[nH]c(-c4ccccc4)c32)cc1OC (configuration not stated)	none
CN(C)c1ccc(C2C(C#N)=C3N=C(N)c4ccccc4N3C3=C2C(=O)CC(C)(C)C3)cc1 (configuration not stated)	Dicer processing 6.9
O=C1/C(=C\c2ccc(SC3CCCCC3)c([N+](=O)[O-])c2)SC(=S)N1Cc1ccccc1	none
CCOCCOC(=O)C1=C(C)NC2=C(C(=O)CC(C)(C)C2)C1c1ccc(OC)c(OC)c1 (configuration not stated)	none
COc1ccc(S(=O)(=O)Nc2ccc3oc(=O)sc3c2)cc1OC	Dicer processing 3.4
c1cn(CCCNc2ncnc3ccsc23)cn1	none
Cc1ccc(Nc2cc(C)nc3ccc(C)cc23)cc1	none
Cc1cc(-c2nn(C)c(=O)c3ccccc23)cc(C)c1OCC(=O)NNS(=O)(=O)c1cc(Cl)ccc1Cl	none
Cc1cc2n(n1)C(c1ccc(N3CCCC3)cc1)Nc1c(C)cccc1-2 (configuration not stated)	none
COc1ccc(C2SCCN2S(=O)(=O)c2ccc(C)cc2)cc1 (configuration not stated)	none
c1ccc(Cc2cn3cc(-c4ccccc4)nc3s2)cc1	none
CSC/C(N)=N/S(=O)(=O)c1ccc(Cl)cc1	none
CNc1ccccc1C(=O)NCc1cccs1	none
CNc1ccccc1C(=O)NNc1ccc(Cl)cc1	none
O=c1[nH]c(SCc2ccc(Cl)cc2Cl)nc2ccccc12	Dicer processing 3.7
Fc1ccc(CN2C3=NCCCN3c3ccccc32)cc1	none
CCCOc1cccc(C2CCCCN(C)C2=O)c1 (configuration not stated)	none
CCOC(=O)c1ccc2c(c1)[C@@H]1C=CC[C@@H]1[C@H](c1cccc(OC)c1OC)N2	none
C=CCn1c(SCC(=O)c2ccccc2F)nc2sc(C)c(C)c2c1=O	none
CCOc1ccccc1Nc1cc(C)nc2ccc(OC)cc12	none
COc1ccc(OCc2nc(C#N)c(N3CCC(C(N)=O)CC3)o2)cc1	none
N[C@@H](Cc1cc(I)c(Oc2ccc(O)c(I)c2)c(I)c1)C(=O)O	Dicer processing 3.25
O=C(Nc1ccc(N2C(=O)c3cccnc3C2=O)cc1)c1ccco1	none
Cc1ccc(S(=O)(=O)NNC2CS(=O)(=O)c3ccccc32)cc1 (configuration not stated)	none
O=C(CC1(O)C(=O)Nc2ccccc21)c1ccc(C2CCCCC2)cc1 (configuration not stated)	Dicer processing 4.17
Cc1nc2ccccn2c1C(=O)NNS(=O)(=O)c1sc2ccc(Cl)cc2c1C	none
CC(C)(C)NS(=O)(=O)c1ccc2c(c1)oc(=O)c1cc(S(=O)(=O)NC(C)(C)C)ccc12	none
COc1ccc2oc(C(=O)c3ccc(Cl)cc3)c(N)c2c1	none
O=C(C1=NNCC1c1ccccc1)c1ccccc1 (configuration not stated)	none
COC(=O)c1ccc(NC2SC(=O)N(c3ccccc3)C2=O)cc1 (configuration not stated)	none
CCOC(=O)N1CCC(NC(=O)Nc2ccc3c(c2)CCO3)CC1	Dicer processing 5
CC(C)n1c(Sc2ncc([N+](=O)[O-])s2)nc2cc(Cl)ccc21	none
COc1ccc(C2CC(c3ccccc3O)=NN2)cc1 (configuration not stated)	Dicer processing 4.2
Cn1cccc1C(=O)N/N=C(\N)CN1CCCCC1	none
O=C1C(C2=NC(c3ccccn3)C3C(=O)N(c4ccc(Cl)cc4)C(=O)C23)=C(O)c2ccccc21 (configuration not stated)	none
Nc1ccc(C(=O)OCCCc2nc3ccc(N)cc3[nH]2)cc1	none
Cc1ccc(C(=O)CC2(O)C(=O)N(CCc3ccccc3)c3ccc(Br)cc32)s1 (configuration not stated)	Dicer processing 4.9
